From paper PMC7819943, “Rice protein-binding microarrays: a tool to detect cis-acting elements near promoter regions in rice”
In all, about 68,000 sequences were measured (“fluorescence intensity (a.u.)”: median about 9,100, highest 2% from about 16,000 on). What follows is part of a selection rich in the highest values, with near analogues and random picks from the rest.

These sequences were tested against OsWRKY34 (Oryza sativa, UniProt Q0JBA9 1-250) (assay: protein-binding microarray (RPBM); PBS, 2% BSA, 51.3 ng/ul salmon testes DNA, 50 uM zinc acetate, 200 nM TF, 25 C, 1 h; high values mean tight binding). Conditions: protein: recombinant; tags: N-terminal polyhistidine and DsRed monomer fusion (pET32a); label: CyDye5-dUTP incorporated in the synthesized complementary strand; 3' TTTTT single-stranded linker to array surface; dsDNA, one strand shown.
OsWRKY34, sequence (Q0JBA9 entry or part of it): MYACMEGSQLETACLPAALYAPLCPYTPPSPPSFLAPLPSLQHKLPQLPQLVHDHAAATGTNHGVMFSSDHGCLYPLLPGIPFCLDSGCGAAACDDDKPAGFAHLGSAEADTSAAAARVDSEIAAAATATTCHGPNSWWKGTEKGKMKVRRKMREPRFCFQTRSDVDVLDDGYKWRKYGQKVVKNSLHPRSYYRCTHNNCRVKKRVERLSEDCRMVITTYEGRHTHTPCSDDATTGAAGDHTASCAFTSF
Outline: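 Per-feature fluorescence intensity (arbitrary units), read on an Axon 4000B scanner, is the binding signal. Transcription factors carrying an N-terminal polyhistidine tag and DsRed fusion were expressed in E. coli BL21-CodonPlus and purified on Ni–NTA. A custom Agilent array, made double-stranded by primer extension with Cy5-dUTP and blocked with 2% BSA, was incubated with 200 nM protein in PBS, 2% BSA, salmon testes DNA and 50 µM zinc acetate at 25 °C for 1 h and then washed.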
“ATTTTTTATTTCTTTTGTTTCAAATTTCAGTTCTTTTTATCGGAGTCACCTAGTGCAG” was tested, and the binding signal was 9720 fluorescence intensity (a.u.). For “GCACACGCTTCATGTTGACATTTTATCGAATCGTGTTCTGCGGAGTCACCTAGTGCAG”, the binding signal was 8350 fluorescence intensity (a.u.). “TTGTAGTACTAGGTCGTATCTAATACTAGTTGATTTTTTACGGAGTCACCTAGTGCAG” was tested, and the binding signal was 8190 fluorescence intensity (a.u.). With “GTGCTTGTGTGGCGCGTGTGCTTGTCACAGACTCTGCTCCCGGAGTCACCTAGTGCAG” the binding signal was 8660 fluorescence intensity (a.u.). “CTTTCTTTTTCCTTCTCTCTCTCTTTTCTTTCTTTTCTTTCGGAGTCACCTAGTGCAG” was tested, and the binding signal was 13600 fluorescence intensity (a.u.). In the case of “ATATTTAAAAAAGTCAACGGCGTCAAACATTTTGAAACGGCGGAGTCACCTAGTGCAG”, the binding signal is reported as 16800 fluorescence intensity (a.u.). “CTATGAAGTTAAAAATACGCTCATCAGAAAGGATATATTTCGGAGTCACCTAGTGCAG” was tested, and the binding signal was 57200 fluorescence intensity (a.u.). In the case of “TTTTGTCTACTGCGCCTACCACGCCGTTGTCCACTACCTCCGGAGTCACCTAGTGCAG”, the binding signal is reported as 10400 fluorescence intensity (a.u.). In the case of “GCGGGGTTGATTTCTGACTGAGATTTTGTTTTTCTTTTCTCGGAGTCACCTAGTGCAG”, the binding signal is reported as 14000 fluorescence intensity (a.u.). For “TATTCCTTTCATTGGGTTTGTGCGGGATGGCTGGTTGGTGCGGAGTCACCTAGTGCAG”, the binding signal was 18100 fluorescence intensity (a.u.). With “CTCTCCTCTCTTCTCGAGCGCGGCGGCGGTGGTGGGGAGGCGGAGTCACCTAGTGCAG” the binding signal was 14300 fluorescence intensity (a.u.). “TCCCCACCTGTCAGTACTTATGTTTTGACTTTTTGACCCACGGAGTCACCTAGTGCAG” was tested, and the binding signal was 14300 fluorescence intensity (a.u.). In the case of “ACGGTGGCGTTGTGCCCTGTGATGGTGTCCGCGTTGTGTCCGGAGTCACCTAGTGCAG”, the binding signal is reported as 8990 fluorescence intensity (a.u.). For “TAGATCTCTTGCTTTGGGTGTTGTTTGCTCTAGGTGTTCTCGGAGTCACCTAGTGCAG”, the binding signal was 8250 fluorescence intensity (a.u.). In the case of “ACGCCCGCTTGATCCGCCTGCTGCGCGCGCGCGAGTTTTTCGGAGTCACCTAGTGCAG”, the binding signal is reported as 9160 fluorescence intensity (a.u.). For “TCGTTTGGTTGGCGGGAGTTTTAAGAGGGATTAGGAGTTTCGGAGTCACCTAGTGCAG”, the binding signal was 9020 fluorescence intensity (a.u.). For “CCGATTCCCTGCCGCATCTGCCCGTTGCCCTCGCGCCCGGCGGAGTCACCTAGTGCAG”, the binding signal was 8880 fluorescence intensity (a.u.). In the case of “GATGGCTACCTAGCTGACACGCAACGCCGGCCTCCGGATCCGGAGTCACCTAGTGCAG”, the binding signal is reported as 10600 fluorescence intensity (a.u.). For “TGCATCTCGCCTTATCCCCGCGCCGGCGCTAGGCGAATCGCGGAGTCACCTAGTGCAG”, the binding signal was 8340 fluorescence intensity (a.u.). With “TTTGGATTGGGTTTGGTGGTTGGGTGGGAGGGAGGGAGCTCGGAGTCACCTAGTGCAG” the binding signal was 28600 fluorescence intensity (a.u.). In the case of “TCCATGCCATCTGCTGAACAGACCCATGCATCCTTCAACTCGGAGTCACCTAGTGCAG”, the binding signal is reported as 8920 fluorescence intensity (a.u.). For “TACATCATCTAGTGTTGCAGCAGCAGTGTGTGTAAGAGGACGGAGTCACCTAGTGCAG”, the binding signal was 28500 fluorescence intensity (a.u.). For “CTCCCGCCGTCTCCGTCACCGTCTACCGTTTGCTCCAGTGCGGAGTCACCTAGTGCAG”, the binding signal was 9530 fluorescence intensity (a.u.). In the case of “TGGGTGGGTGCGGCGTGGAGTGACGTGGCGGCGGGTGTGGCGGAGTCACCTAGTGCAG”, the binding signal is reported as 8590 fluorescence intensity (a.u.). In the case of “TGTGTCATCTTGTCTATGGTAGTTCAGCAATCCTCTGCTTCGGAGTCACCTAGTGCAG”, the binding signal is reported as 8890 fluorescence intensity (a.u.). “ATACACATGCACATTTAGTTCCTCCCGGTAAGTTCGTCGTCGGAGTCACCTAGTGCAG” was tested, and the binding signal was 8260 fluorescence intensity (a.u.). For “TTGGTTGTGTGTGTGCCGCCGCGAGCCCGTGACGGCGCCCCGGAGTCACCTAGTGCAG”, the binding signal was 9390 fluorescence intensity (a.u.). With “CGCAACCCCAAGCACTGGTGTTCTACATTCAATCAATCATCGGAGTCACCTAGTGCAG” the binding signal was 38500 fluorescence intensity (a.u.). In the case of “TATAATTTTGTGCTAATATGCATTTTCCTTGTTTTGTTTACGGAGTCACCTAGTGCAG”, the binding signal is reported as 11300 fluorescence intensity (a.u.). In the case of “AAGGTGGGGTCATCATAAATATTTTTTAAGTGAAAATTTTCGGAGTCACCTAGTGCAG”, the binding signal is reported as 9840 fluorescence intensity (a.u.). In the case of “AATTGCTGTTGACCTGTTGTTGTGCTCCAACATCCAAACACGGAGTCACCTAGTGCAG”, the binding signal is reported as 8290 fluorescence intensity (a.u.). “CGCTTACAGTCCACTCTCCACTGCGCCCGCATGAGTCATGCGGAGTCACCTAGTGCAG” was tested, and the binding signal was 8880 fluorescence intensity (a.u.). With “TTCGTTGTTGGTGGTGGTGGCGGGCGGAAGATGCGGTTGCCGGAGTCACCTAGTGCAG” the binding signal was 10000 fluorescence intensity (a.u.). “ATCAAGCCGAATAGTGCTGACATCTTCATTCTGGTTTTTTCGGAGTCACCTAGTGCAG” was tested, and the binding signal was 9510 fluorescence intensity (a.u.). “TTGTTTCTGTTCATTTTTCTCTATAGTACTTGCTAGGTGACGGAGTCACCTAGTGCAG” was tested, and the binding signal was 11500 fluorescence intensity (a.u.). In the case of “CATCCGTATGATTCGACTTTTTTTTCACGTTGATTTTATACGGAGTCACCTAGTGCAG”, the binding signal is reported as 9050 fluorescence intensity (a.u.). For “AGATGTTTCCGCTGATACTTTGATACGTCGTCCTTATTTGCGGAGTCACCTAGTGCAG”, the binding signal was 10800 fluorescence intensity (a.u.). With “TTTTTCCCTGAAGCTCCTGTGTGTCATCTCTCTTTTTCTTCGGAGTCACCTAGTGCAG” the binding signal was 11100 fluorescence intensity (a.u.). “GGGGATTTGGGGAGACTTTTGGAGGGGAGGAGAGAGGGCGCGGAGTCACCTAGTGCAG” was tested, and the binding signal was 19700 fluorescence intensity (a.u.). In the case of “GATCTCTCTCTCATCAGGACCCCGGCCTTAAGTTGTTTCTCGGAGTCACCTAGTGCAG”, the binding signal is reported as 9120 fluorescence intensity (a.u.). For “TCCTCCTTTCTCGCTCTCGCTCTGTCCGATCGGAGCCATGCGGAGTCACCTAGTGCAG”, the binding signal was 8490 fluorescence intensity (a.u.). For “CGATCTCTCTCTCTCACACACCCGCCTCACCCTCACCGCCCGGAGTCACCTAGTGCAG”, the binding signal was 10800 fluorescence intensity (a.u.). In the case of “AAGGTATGGTTCTTCATTCTTGTCATTTTCTTTTGCAGCACGGAGTCACCTAGTGCAG”, the binding signal is reported as 8220 fluorescence intensity (a.u.). For “TTTGGTCAAAGTCAAACTGCTTCTAGTTTGACTAAATTTACGGAGTCACCTAGTGCAG”, the binding signal was 17800 fluorescence intensity (a.u.). With “GGGGAAATTTTCACGAGGGAGAGGGAGGGGAGGGATATTTCGGAGTCACCTAGTGCAG” the binding signal was 23200 fluorescence intensity (a.u.). For “CCCCGTCGTTGTCGCCACCTACTTCTACCTGCGCGGATTCCGGAGTCACCTAGTGCAG”, the binding signal was 10800 fluorescence intensity (a.u.). “GGTGGGTGGGCATTTGCAACAAAATAACTTACGGGGTGGACGGAGTCACCTAGTGCAG” was tested, and the binding signal was 17000 fluorescence intensity (a.u.). In the case of “GCCGGCGGCAGGGTGGGGCGGGGACGCCTGCCGGCGTCGGCGGAGTCACCTAGTGCAG”, the binding signal is reported as 9860 fluorescence intensity (a.u.). With “CCGGAGAGGCGGTGGTGTTTGGATCGGGAGGGGAGAGATGCGGAGTCACCTAGTGCAG” the binding signal was 11500 fluorescence intensity (a.u.). In the case of “TATTGACTTTGGTCAAAGTCAAACTGTTTTAAATTTCACTCGGAGTCACCTAGTGCAG”, the binding signal is reported as 10500 fluorescence intensity (a.u.). “TAACAGTATCATTTGATAGCACAATATAAGGTGTTTTGCTCGGAGTCACCTAGTGCAG” was tested, and the binding signal was 28800 fluorescence intensity (a.u.). For “TTCCTTCTTCCTTCTTTTTTTCTCTCTTCTCCTTTTTTTTCGGAGTCACCTAGTGCAG”, the binding signal was 10300 fluorescence intensity (a.u.). For “CGCTGATTGGGTTGGGTCGGGTTAGCTTTGGTTTCAATGCCGGAGTCACCTAGTGCAG”, the binding signal was 11200 fluorescence intensity (a.u.). “TATGTGTTTTTTGCCGATTAAATTATTACGGGATATATAACGGAGTCACCTAGTGCAG” was tested, and the binding signal was 9680 fluorescence intensity (a.u.). With “GCCTCCATCCACCTCGCCCATCCCTACACTCTACTACTCCCGGAGTCACCTAGTGCAG” the binding signal was 8670 fluorescence intensity (a.u.). “GTTCTCGGTGTGTACTTGGTCCATCAGTCTCTTCAGATCTCGGAGTCACCTAGTGCAG” was tested, and the binding signal was 8120 fluorescence intensity (a.u.).
